A selection: hits, their analogues and other compounds. The true share with any hit is near 2.4%.
D2 PAM-1: human D2 receptor positive allosteric modulation. actives 0.23% (n = 360,000). DiscoveRx D2 beta-arrestin cells, luminescence, 90 min; 100% = 57 uM dopamine signal. potentiation, % (concentration not given with the values); in the data active means potentiation above about 50%; inconclusive means mostly about 30% to 49%
Target sequence (P14416 whole entry, looked up): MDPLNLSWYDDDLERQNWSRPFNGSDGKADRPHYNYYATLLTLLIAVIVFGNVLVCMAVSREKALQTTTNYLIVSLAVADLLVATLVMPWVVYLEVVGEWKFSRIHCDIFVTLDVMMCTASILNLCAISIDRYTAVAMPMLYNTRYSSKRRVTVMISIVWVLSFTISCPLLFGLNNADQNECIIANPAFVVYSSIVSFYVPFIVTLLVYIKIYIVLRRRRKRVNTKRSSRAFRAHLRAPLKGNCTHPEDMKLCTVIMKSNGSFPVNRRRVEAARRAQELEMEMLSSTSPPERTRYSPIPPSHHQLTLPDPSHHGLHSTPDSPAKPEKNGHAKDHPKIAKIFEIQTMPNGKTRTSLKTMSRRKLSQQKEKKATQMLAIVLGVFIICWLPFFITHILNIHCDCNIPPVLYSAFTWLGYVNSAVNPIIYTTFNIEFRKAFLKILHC
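PathHunter beta-arrestin assay in DiscoveRx D2 cells. Compounds were added with an EC20 of dopamine (50 nM final) for 90 min at 37 deg C. Luminescence was read 1 h after detection reagent, with 57 uM dopamine as the EC100 control.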
D2 ag-1: D2 dopamine receptor (human) agonism | HEK293 T-REx D2 cells, calcium flux agonist mode | activation, % at 2 µM | actives 0.53% (n = 340,000);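 active means activation over 3 SD above normal in the single-dose calcium agonist read, cut at about 30% in these data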; further: 0% is about no effect
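Tetracycline-induced HEK293 T-REx cells with force-coupled D2 receptor, plated overnight at 30 C, loaded with no-wash calcium dye. After a 10 s baseline, compound was pin-added and calcium flux read kinetically for 180 s; calcium rises flagged agonists.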
D2 PAM-2: positively modulates the human D2 dopamine receptor allosterically. actives 0.34% (n = 340,000). P14416. HEK293 T-REx D2, calcium flux, EC20 dopamine potentiation. potentiation, % at 10 µM;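 active means potentiation over 3 SD above the plate norm, cut at about 30% in these data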; further: 0% is about no effect
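Cells plated with tetracycline inducer and held overnight at 30 C; calcium dye loaded 30–90 min at room temperature; baseline taken, compound added and read 180 s; EC20 dopamine then added and read 180 s.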
D2 antagonist: D2 dopamine receptor (human) antagonism; HEK293 TREx D2 cells, calcium flux, dopamine EC80; inhibition, % at 10 µM; P14416; actives 2% (n = 340,000); in the data active means inhibition above about 30%; inactive means below that, where a call was filed; further: 0% is about no effect
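Cells plated overnight at 30 C with tetracycline; no-wash calcium dye, 30–90 min RT; 10 s baseline; compound pinned; 180 s read; EC80 dopamine added; another 180 s read.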
D2 ag-2: activates the human D2 dopamine receptor; DiscoveRx PathHunter D2 beta-arrestin, luminescence, 90 min; 100% = 57 uM dopamine signal; activation, % (no concentration beside the values); actives 0.084% (n = 360,000); in the data active means activation above about 40%; inconclusive means between about 15% and that limit
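DiscoveRx PathHunter D2 beta-arrestin cells (2,100/well) attached overnight, then compound-stimulated 90 min at 37 C in HBSS/10 mM HEPES/0.1% Tween-20 buffer; beta-galactosidase complementation read by luminescence after 1 h at ambient temperature. Dopamine 57 uM final (EC100) as control.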
D3 arrestin ag: activates human D3 dopamine receptor beta-arrestin recruitment; Potency, µM (series often up to 76.9 µM), inactives show top-dose activation, usual class: activators; DiscoveRx D3 beta-arrestin cells, luminescence, 90 min; actives 4% (n = 2,300); shares compounds with D2 ag-1;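 further: potency means the concentration at half of the fitted maximal effect; 100% = dopamine control response; nearly all actives have a fitted effect of over 70% in size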
D2 ag-3: counter-screen for D3 agonists: human D2 dopamine receptor agonism; shares compounds with D2 ag-1; DiscoveRx PathHunter D2 beta-arrestin, luminescence, 90 min; response scale: percent relative to full dopamine signal; Potency, µM (top dose mostly 76.9 µM), inactives show top-dose activation, most hits filed as activators; actives 5.9% (n = 2,300); further: potency means the concentration at half of the fitted maximal effect; % of control where 0% means no effect; nearly all actives have a fitted effect of over 70% in size
* marks the source's active call; other numbers are inactive results; ? = inconclusive; / = not tested or not shown. Unless noted, the call rests on the fitted dose curve; in most records, active means well fitted activation curve with a large enough effect; inconclusive means small, poorly fitted or top-dose-only effect; inactive means flat fitted curve, though single readings scatter.

SMILES	D2 PAM-1	D2 ag-1	D2 PAM-2	D2 antagonist	D2 ag-2	D3 arrestin ag	D2 ag-3
COC1CCN(Cc2c(C(=O)N3CCN(C4CCCCC4)CC3)nc3ccccn23)CC1	-7	59*	-21	-8	-1	0%	-7%
CN(Cc1ccccc1)C(=O)c1[nH]cnc1C(=O)NCCCCCNC(=O)OC(C)(C)C	-18	-1	7	-8	-2	-5%	4%
COc1ccc(NC(=O)Cn2c(SCc3ccc(C)cc3)nc3cccnc32)c(OC)c1	/	0	4	/	/	/	/
O=C(Nc1ccccc1C(F)(F)F)c1ccc(F)c(S(=O)(=O)N2CCc3ccccc3C2)c1	/	1	-9	/	/	/	/
Cc1ccc(-n2nc3c(N4CCCC(C(=O)NCc5ccccc5C)C4)nnc(C)c3c2C)cc1 (centres undefined)	/	1	-4	/	/	/	/
COc1cc(CNCCN2CCOCC2)ccc1OCC(=O)NC(C)(C)C	-4	34*	-15	5	-2	-8%	-2%
CC(C)Sc1ncc(Cl)c(C(=O)Nc2ccc(S(=O)(=O)N3CCCCC3)cc2)n1	/	3	-15	/	/	/	/
COc1ccc(C)cc1N(C)C(=O)c1sc2nc3n(c(=O)c2c1C)CCCCC3	/	5	1	/	/	/	/
O=C(c1cc(-c2ccc(F)cc2)on1)N1CCCC1	-3	0	-11	25	0	-11%	-3%
CCOC(=O)c1cccc(NC(=O)CCCn2c(C)c3cnn(-c4ccccc4)c(=O)c3c2C)c1	/	1	1	/	/	/	/
O=C1C(=O)N(CCCn2ccnc2)C(c2cccnc2)/C1=C(/O)c1ccc(F)cc1 (centres undefined)	-5	40*	-22	24	-1	-9%	-3%
O=C(NCc1ccc(Cl)cc1)C(=O)NCC(c1ccco1)S(=O)(=O)c1cccs1 (centres undefined)	/	1	/	/	/	/	/
CC(=O)c1ccc(OCC(O)CN2CCN(c3ccccn3)CC2)cc1 (centres undefined)	94*	83*	-20	88*	47*	?	4µM*
Nc1nc(CN2CCN(c3ccccc3F)CC2)nc(Nc2ccccc2)n1	-3	60*	-24	47*	6	9%	16%
Cc1ccccc1/C=N/NC(=O)c1cccnc1	-3	0	4	-12	-7	/	/
CC(C)(C)OC(=O)NCCCCCNC(=O)c1[nH]cnc1C(=O)Nc1ccc(Cl)cc1	-2	-1	-2	-5	-1	/	/
COc1ccc2c(c1)C(C)CC(C)(C)N2C(=O)CSc1nc2ccccc2s1 (centres undefined)	17	0	-6	14	-4	/	/
O=C(CSc1ncnc2scc(-c3ccccc3)c12)N1CCN(Cc2ccc3c(c2)OCO3)CC1	15	74*	-23	70*	?	10%	?
CC1=C/C(=C\C=C(C#N)C#N)N(C)c2ccccc21	-4	32*	-12	-21	-3	-26%	-8%
Cc1ccc(-c2noc(CN(C(=O)c3ccc(C(C)(C)C)cc3)C(C)C)n2)cc1	/	/	-2	/	/	/	/
O=C(Nc1ccccc1C(F)(F)F)N1CCN(c2ccccn2)CC1	-1	50*	-16	19	-5	0%	5%
COc1ccccc1NS(=O)(=O)c1cc([N+](=O)[O-])ccc1N/N=C/c1c(C)[nH]c2ccccc12	-17	19	15	-26	-16	-43%	-14%
Cc1nc2ccn(Cc3ccco3)c(=O)c2cc1C(=O)NCc1ccc(F)cc1	/	1	-14	/	/	/	/
O=C(CC1SC(N2CCCC2)=NC1=O)Nc1ccc(C(=O)NCc2ccccc2F)cc1 (centres undefined)	-1	/	/	/	2	/	/
C[C@H](NC(=O)c1[nH]cnc1C(=O)N[C@H](C)c1ccccc1)c1ccccc1	-3	0	10	9	-1	-8%	-5%
SMILES	D2 PAM-1	D2 ag-1	D2 PAM-2	D2 antagonist	D2 ag-2	D3 arrestin ag	D2 ag-3
CCN(CC)C(=O)CSc1nc(O)c(Cc2ccc(OC)cc2)c(=O)[nH]1	-4	0	15	-25	-5	/	/
CCOc1ccc(-n2c(=S)sc3c(=O)[nH]c(SCC(=O)NCc4ccco4)nc32)cc1	-7	0	-4	45*	0	0%	-3%
COc1ccc(OC)c(-c2nc(C(=O)NCCCN3CCOCC3)cc3c2[nH]c2ccccc23)c1	-79	0	-18	-7	-2	/	/
CCCC(=O)Nc1cc(-c2nc3cccnc3s2)ccc1C	/	0	9	/	/	/	/
O=S(=O)(NCC(c1ccco1)S(=O)(=O)c1cccs1)c1ccc(Cl)cc1 (centres undefined)	/	5	14	/	/	/	/
COC(=O)c1ccc(CN2CCC(CO)(CCOc3ccccc3)CC2)cc1	-5	/	-25	/	-7	/	/
Cn1c(CCN2CCN(c3ccccn3)CC2)nc2cc(NC(=O)COc3ccccc3)ccc21	2	-1	1	47*	6	?	?
CN1CCN(/C=N/c2sc3c(c2C#N)CCCCC3)CC1	-26	-1	1	-15	-1	/	/
CCn1nc(C(=O)N2CCN(Cc3ccc4c(c3)OCO4)CC2)c2ccccc2c1=O	-10	50*	-24	16	-2	-10%	3%
COc1ccc(OC)c(S(=O)(=O)NCCc2sc(-c3cccnc3)nc2C)c1	/	-1	4	/	/	/	/
CCCNC(=O)C(Cc1ccc(I)cc1)NC(=O)c1ccc(C#N)cc1 (centres undefined)	-4	0	-3	-2	-3	-8%	-2%
COc1ccc(C2NC(=O)N(C)C3=C2C(=O)N(c2cccc(Cl)c2)C3)cc1 (centres undefined)	/	0	-5	/	/	/	/
Cc1nnc(NC(=O)c2ccc(S(=O)(=O)N3CCCCCC3)cc2)o1	-17	0	10	0	-3	/	/
Cc1cc(Cl)ccc1Oc1ncc(CN2CCN(c3ccccc3)CC2)s1	17	65*	-27	84*	?	?	32µM*
CCC(=NCCc1ccccc1)C1=C(O)CCC1=O	2	49*	-17	-5	-4	3%	2%
CCS(=O)(=O)N1CCCC(C(=O)NC2CCCCC2C)C1 (centres undefined)	-4	0	-5	9	-2	/	/
Fc1ccc(CNc2cc(-c3ccccc3)nc3nncn23)cc1	/	0	4	/	/	/	/
N#Cc1c(/N=C/c2ccc(-c3ccc(C(=O)O)c(Cl)c3)o2)sc2c1CCCC2	15	45*	-12	-4	?	40µM*	?
COc1ccc(C2Nc3ccccc3NC3=C2C(=O)CC(C)(C)C3)cc1OC (centres undefined)	-6	0	-4	38*	8	-1%	-1%
CCOc1ccccc1NS(=O)(=O)c1c(-c2ccc(C)cc2)csc1C(=O)OC	/	1	7	/	/	/	/
